Reference: PubChem BioAssay AID1159580 (chemical genetic matrix, 2015)
“And” between values parts separate entries of the source, which are not always exact repeats. Equal entries are not always repeated. Out of some 5,500 compounds screened, about 2,000 (36%) were called active. Not shown: some 18% with an inconclusive outcome. No stated cut-off is given here; in the data, active means normalized growth mostly below about 0.91 (no sharp cut-off); inconclusive means no clear call, values can overlap the other calls; inactive means mostly above about 0.92. This is one part of the list.

Assay: chemical genetic growth profiling, strain panel (AID 1159580);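 further: tested at 20 µM; growth read once vehicle control cultures reached saturation at 30 °C; 1 = growth at the plate median or of vehicle wells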
Settings: S. cerevisiae deletion strains, growth OD

Measured: normalized growth

COc1ccc2[nH]cc(CCN)c2c1
inactive: locus YAL013W, strain DEP1, stronger effect = lower value 0.982 | locus YAL021C, strain ccr4, stronger effect = lower value 1.04 | locus YAL026C, strain drs2, stronger effect = lower value 0.987 | locus YAL030W, strain snc1, stronger effect = lower value 0.995 | locus YAL040C, strain CLN3, stronger effect = lower value 0.967 | locus YBL061C, strain skt5, stronger effect = lower value 0.989 | locus YBR009C, strain hhf1, stronger effect = lower value 1.02 | locus YBR021W, strain FUR4, stronger effect = lower value 0.985 | locus YBR023C, strain chs3, stronger effect = lower value 1 | locus YBR171W, strain sec66, stronger effect = lower value 0.993 | locus YBR229C, strain ROT2, stronger effect = lower value 0.95 | locus YBR231C, strain swc5, stronger effect = lower value 0.986 | locus YBR279W, strain paf1, stronger effect = lower value 0.995 | locus YCL011C, strain gbp2, stronger effect = lower value 1.01 | locus YCL016C, strain dcc1, stronger effect = lower value 1.02 | locus YCL029C, strain bik1, stronger effect = lower value 0.998 | locus YCL061C, strain MRC1 (second series), stronger effect = lower value 1 | locus YCL061C, strain MRC1, stronger effect = lower value 0.998 | locus YCL069W, strain vba3, stronger effect = lower value 0.992 | locus YCR088W, strain abp1, stronger effect = lower value 0.99 | locus YDL005C, strain med2, stronger effect = lower value 1.02 | locus YDL035C, strain GPR1, stronger effect = lower value 0.985 | locus YDL040C, strain nat1, stronger effect = lower value 0.991 | locus YDL074C, strain BRE1, stronger effect = lower value 0.999 | locus YDL101C, strain DUN1, stronger effect = lower value 0.989 | locus YDL134C, strain PPH21, stronger effect = lower value 0.973 | locus YDL185W, strain tfp1, stronger effect = lower value 0.97 | locus YDL192W, strain arf1, stronger effect = lower value 0.989 | locus YDR001C, strain nth1, stronger effect = lower value 0.989 | locus YDR069C, strain doa4, stronger effect = lower value 0.971 | locus YDR101C, strain arx1, stronger effect = lower value 0.998 | locus YDR137W, strain rgp1, stronger effect = lower value 1.01 | locus YDR150W, strain NUM1, stronger effect = lower value 0.963 and 0.992 | locus YDR159W, strain sac3, stronger effect = lower value 0.933 | locus YDR162C, strain NBP2, stronger effect = lower value 0.945 | locus YDR195W, strain ref2 0.951 | locus YDR297W, strain sur2, stronger effect = lower value 0.989 | locus YDR318W, strain mcm21, stronger effect = lower value 0.995 | locus YDR334W, strain swr1, stronger effect = lower value 0.982 | locus YDR335W, strain msn5, stronger effect = lower value 0.995 | locus YDR363W, strain ESC2, stronger effect = lower value 0.978 | locus YDR388W, stronger effect = lower value 0.986 | locus YDR392W, strain spt3, stronger effect = lower value 0.951 | locus YDR502C, strain sam2, stronger effect = lower value 0.995 | locus YEL003W, strain gim4, stronger effect = lower value 0.986 | locus YEL037C, strain rad23, stronger effect = lower value 0.988 | locus YEL061C, strain CIN8 (second series), stronger effect = lower value 0.989 | locus YEL061C, strain CIN8, stronger effect = lower value 0.977 | locus YER002W, strain NOP16, stronger effect = lower value 1.01 | locus YER015W, strain faa2, stronger effect = lower value 1 | locus YER016W, strain bim1, stronger effect = lower value 0.991 | locus YER110C, stronger effect = lower value 0.964 | locus YER111C, strain swi4, stronger effect = lower value 1 | locus YER155C, strain BEM2 (second series), stronger effect = lower value 0.978 | locus YER155C, strain BEM2, stronger effect = lower value 0.993 | locus YER167W, strain BCK2, stronger effect = lower value 0.987 | locus YFR010W, strain ubp6, stronger effect = lower value 0.979 | locus YGL078C, strain dbp3, stronger effect = lower value 0.984 | locus YGL086W, strain mad1, stronger effect = lower value 0.966 | locus YGL167C, strain pmr1, stronger effect = lower value 0.994 | locus YGL173C, strain kem1, stronger effect = lower value 0.997 | locus YGL227W, strain vid30, stronger effect = lower value 0.983 | locus YGL240W, strain doc1, stronger effect = lower value 0.986 | locus YGL248W, strain PDE1, stronger effect = lower value 0.981 | locus YGL253W, strain hxk2, stronger effect = lower value 0.974 | locus YGR078C, strain PAC10, stronger effect = lower value 0.999 | locus YGR135W, strain pre9, stronger effect = lower value 0.989 | locus YGR229C, strain SMI1, stronger effect = lower value 1.02 | locus YGR252W, strain gcn5, stronger effect = lower value 0.843 | locus YHR013C, strain ard1, stronger effect = lower value 0.973 | locus YHR027C, strain rpn1, stronger effect = lower value 1 | locus YHR030C, strain SLT2, stronger effect = lower value 0.985 | locus YHR079C, strain IRE1 (second series), stronger effect = lower value 0.992 | locus YHR094C, strain hxt1, stronger effect = lower value 0.984 | locus YHR129C, strain ARP1, stronger effect = lower value 0.996 | locus YHR142W, strain chs7, stronger effect = lower value 1 | locus YHR200W, strain rpn10, stronger effect = lower value 0.991 | locus YIL066C, strain RNR3, stronger effect = lower value 0.99 | locus YIL073C, strain SPO22, stronger effect = lower value 0.938 | locus YIL125W, strain kgd1, stronger effect = lower value 0.975 | locus YIR030C, strain dcg1, stronger effect = lower value 0.976 | locus YJL092W, strain hpr5, stronger effect = lower value 0.999 | locus YJL095W, strain BCK1 (second series), stronger effect = lower value 0.992 | locus YJL095W, strain BCK1, stronger effect = lower value 1.04 | locus YJL115W, strain asf1, stronger effect = lower value 0.99 | locus YJL129C, strain trk1, stronger effect = lower value 0.995 | locus YJL134W, strain LCB3, stronger effect = lower value 0.988 | locus YJL154C, strain vps35, stronger effect = lower value 0.981 | locus YJL164C, strain tpk1, stronger effect = lower value 1.02 | locus YJL166W, strain qcr8, stronger effect = lower value 1.01 | locus YJL168C, strain set2, stronger effect = lower value 0.999 | locus YJL187C, strain SWE1 (second series), stronger effect = lower value 0.993 | locus YJL187C, strain SWE1, stronger effect = lower value 1.01
